Measurements reported in PubChem BioAssay (NCATS).
Results filed as inconclusive are left out. Where a call stands in place of a potency, no number is given. Activity calls are given as the source filed them. Unless noted, calls follow the shape of the dose curve; as a rule, active = well fitted curve in the direction sought with a large enough effect; inconclusive = small, poorly fitted or top-dose-only effect, or another doubt; inactive = no such curve, though single readings can be large; an effect the other way counts as inactive or inconclusive.

Legend:
[1] = tested on: Zika virus NS2B-NS3 protease; test: Primary screen GU AMC qHTS for Zika virus inhibitors (AID 1347154); also: nearly all actives have a fitted effect of over 70% in size
Summary of the method: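 Unlinked Zika NS2B hydrophilic domain/NS3 protease domain noncovalent complex (25 nM final) in 10 mM Tris-HCl pH 8.0, 0.01% Tween 20, with AMC peptide substrate. Fluorescence (ex 340, em 450 nm) change over 15 min, room temperature; percent inhibition fitted to 4-parameter Hill equation.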

[2] = target: Cytochrome P450 3A4 (Homo sapiens) (UniProt P08684); test: qHTS Assay for Inhibitors and Substrates of Cytochrome P450 3A4 (AID 884); also: nearly all actives have a fitted effect of over 50% in size
Summary of the method: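 20 nM human CYP3A4 with 25 uM Luciferin-PPXE (at KM) in 200 mM KPO4, preincubated 10 min with compound; NADPH regeneration started a 60 min RT reaction. Luciferin detected by luminescence, normalized to 57 uM ketoconazole as full inhibition.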

[3] = Confirmation and Secondary Assay for Modulators of Hemoglobin Beta Chain Splicing at IVS2 654 locus (AID 910);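 also: per-well total GFP intensity by laser scanning cytometry after 2-day treatment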
Summary of the method: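 HeLa cells stably carrying EGFP interrupted by mutant beta-globin IVS2-654 intron (CMV-driven) were treated with compound for 2 days at 37C; corrected splicing was scored as total peak GFP intensity per well (488 nm excitation, 500-520 nm emission).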

[4] = Confirmation and Secondary Assay for Modulators of Hemoglobin Beta Chain Splicing at IVS2 705 locus (AID 930);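 also: HeLa cells stably expressing the EGFP-705 splicing reporter; GFP fluorescence per well restored by corrected splicing of the IVS2-705 intron in EGFP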
Summary of the method: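 Per-well GFP, captured at 1 x 8 µm resolution with 488 nm excitation, served as the read-out for HeLa EGFP-705 cells incubated 2 days with test compound versus DMSO.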

[5] = qHTS Assay for Lipid Storage Modulators (AID 1519; calls by dose curve); conditions: Drosophila S3 cells, BODIPY lipid droplet/cell ratio, laser cytometry, cells loaded with oleic acid; for activity change, negative = inhibition: at 57.5 µM (top of the series)
Summary of the method: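 Cells seeded at 5,000 per well were treated with compounds over a concentration series and loaded with oleic acid (400 uM, as added). Lipid droplet fluorescence (488 nm excitation, 500-530 nm channel) was read by laser-scanning cytometry and normalized to 20 uM Triacsin C.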

[6] = target: Furin (Homo sapiens) (UniProt P09958); test: Furin counterscreen qHTS for Zika virus inhibitors (AID 1347149);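 also: purified recombinant full-length human furin enzyme at 5 nM; fluorescence gain from furin cutting a BOC-RVRR-AMC peptide substrate over 15 min; top concentration of the series differs between compounds; nearly all actives have a fitted effect of over 70% in size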
Summary of the method: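 Fluorogenic cleavage of BOC-RVRR-AMC (2 microM final, Km ~15 µM) was monitored (ex 340, em 450 nm) at 37C after 15 min RT preincubation of 5 nM furin with compounds in HEPES pH 7.0 buffer with CaCl2 and Triton X-100. Percent inhibition was fitted to a 4-parameter Hill curve.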

[7] = Confirmatory screen GU Rhodamine qHTS for Zika virus inhibitors qHTS (AID 1347157); also: potency is read from the fitted curve at half-maximal effect; nearly all actives have a fitted effect of over 70% in size
Summary of the method: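 Enzyme 25 nM in Tris-HCl pH 8.0 + 0.01% Tween 20; compounds up to 114 microM, 15 min RT dark; + Rhod110 substrate 1.5 microM; read t0 and 15 min; delta fluorescence → % inhibition → 4-parameter Hill fit.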

[8] = Confirmatory screen NINDS Rhodamine qHTS for Zika virus inhibitors (AID 1347161); also: potency is read from the fitted curve at half-maximal effect; nearly all actives have a fitted effect of over 60% in size
Summary of the method: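 In 10 mM Tris-HCl pH 8.0 containing 0.01% Tween 20, linked NS2B-NS3 protease (25 nM final) is exposed to test compounds for 15 min. Cleavage of 1.5 microM Rhodamine110 substrate is tracked by fluorescence over 15 min.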

[9] = tested on: Zika virus NS2B-NS3 protease (linked); test: 384 well plate NINDS AMC confirmatory qHTS for Zika virus inhibitors (AID 1347163); conditions: Recombinant NS2B-NS3 protease, Ac-VKTGKR-AMC fluorescence; also: potency is read from the fitted curve at half-maximal effect; nearly all actives have a fitted effect of over 50% in size
Summary of the method: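 Linked NS2B-NS3 protease (final 5 nM, 30 nM or 60 nM) was preincubated with compounds (final up to 1 mM) for ~15 minutes. Ac-VKTGKR-AMC substrate (final 30 microM) then reacted for 25 minutes at room temperature in the dark. Fluorescence (ex 355/em 460 nm) was normalized to no-enzyme and no-inhibitor controls.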

[10] = tested on: Zika virus NS2B-NS3 protease (linked construct); test: 384 well plate NINDS Rhodamine confirmatory qHTS for Zika virus inhibitors (AID 1347164);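 also: fluorescence from protease cleavage of Ac-LKRR-rhodamine 110 substrate; potency is read from the fitted curve at half-maximal effect; nearly all actives have a fitted effect of over 65% in size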
Summary of the method: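 Fluorescence at 485/538 nm was measured 25 minutes after adding 10 microM Ac-LKRR-Rd substrate, in the dark at room temperature. The protease (5, 30 or 60 nM final) had been preincubated ~15 minutes with compound; aprotinin as control.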

[11] = target: Ubiquitin carboxyl-terminal hydrolase 1 (Homo sapiens) (UniProt O94782); test: Inhibitors of USP1/UAF1: Pilot qHTS (AID 504865);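 also: rhodamine fluorescence freed from ubiquitin-rhodamine substrate followed over time; top concentration of the series differs between compounds; nearly all actives have a fitted effect of over 35% in size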
Summary of the method: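 Deubiquitinase activity followed as kinetic rhodamine fluorescence release from 150 nM Ub-Rho. 1 nM USP1/UAF1 with compound, after 15 min room-temperature preincubation, in HEPES pH 7.8 buffer containing TCEP, EDTA, BSA and Tween-20.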

[12] = tested on: Zika virus NS2B-NS3 protease (unlinked); test: Optimization of GU AMC qHTS for Zika virus inhibitors: Unlinked NS2B-NS3 protease assay (AID 1347151); also: nearly all actives have a fitted effect of over 80% in size
Summary of the method: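 Fluorescence gain (340/450 nm) over 15 min at room temperature, ~20% conversion, gave percent inhibition fitted to a 4-parameter Hill equation; enzyme was unlinked NS2B-NS3 (25 nM final), pH 8.0 Tris buffer.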

[13] = measured here: cell count channel max response
[14] = measured here: lipid channel max response

Furin (Homo sapiens), sequence (P09958 whole entry, looked up): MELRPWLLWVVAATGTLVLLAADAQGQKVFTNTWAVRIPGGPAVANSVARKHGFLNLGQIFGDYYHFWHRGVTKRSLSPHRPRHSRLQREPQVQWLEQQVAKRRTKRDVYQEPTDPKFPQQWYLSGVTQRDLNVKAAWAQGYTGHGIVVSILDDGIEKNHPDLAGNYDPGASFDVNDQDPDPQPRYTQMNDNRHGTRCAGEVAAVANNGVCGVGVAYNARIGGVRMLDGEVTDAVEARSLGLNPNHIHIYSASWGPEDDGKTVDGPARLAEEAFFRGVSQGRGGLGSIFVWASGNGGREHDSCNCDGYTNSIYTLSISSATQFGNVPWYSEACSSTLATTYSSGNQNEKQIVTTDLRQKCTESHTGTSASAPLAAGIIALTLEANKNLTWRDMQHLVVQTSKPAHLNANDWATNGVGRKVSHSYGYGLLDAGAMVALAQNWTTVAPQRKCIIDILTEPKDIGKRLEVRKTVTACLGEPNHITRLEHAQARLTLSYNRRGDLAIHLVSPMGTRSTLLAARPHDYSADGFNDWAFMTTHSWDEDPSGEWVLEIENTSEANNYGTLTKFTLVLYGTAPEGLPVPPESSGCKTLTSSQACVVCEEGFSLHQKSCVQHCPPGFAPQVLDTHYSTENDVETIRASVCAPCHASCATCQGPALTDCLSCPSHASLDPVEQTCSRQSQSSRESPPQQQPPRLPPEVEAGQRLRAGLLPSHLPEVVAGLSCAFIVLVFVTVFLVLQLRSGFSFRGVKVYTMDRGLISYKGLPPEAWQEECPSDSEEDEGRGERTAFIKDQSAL
Cytochrome P450 3A4 (Homo sapiens), sequence (P08684 whole entry, looked up): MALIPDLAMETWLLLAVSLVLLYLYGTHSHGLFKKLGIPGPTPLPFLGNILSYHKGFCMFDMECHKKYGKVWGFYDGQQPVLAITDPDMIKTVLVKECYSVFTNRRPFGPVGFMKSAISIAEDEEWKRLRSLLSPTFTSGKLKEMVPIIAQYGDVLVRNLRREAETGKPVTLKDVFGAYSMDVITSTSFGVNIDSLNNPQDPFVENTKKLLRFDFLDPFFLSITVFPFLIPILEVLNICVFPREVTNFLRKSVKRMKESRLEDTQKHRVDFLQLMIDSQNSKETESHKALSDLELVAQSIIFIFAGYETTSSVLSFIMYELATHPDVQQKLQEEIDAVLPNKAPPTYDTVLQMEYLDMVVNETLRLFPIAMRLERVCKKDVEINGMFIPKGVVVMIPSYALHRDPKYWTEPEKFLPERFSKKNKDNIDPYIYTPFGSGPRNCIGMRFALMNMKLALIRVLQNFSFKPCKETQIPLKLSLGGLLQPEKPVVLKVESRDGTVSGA
Ubiquitin carboxyl-terminal hydrolase 1 (Homo sapiens), sequence (O94782 whole entry, looked up): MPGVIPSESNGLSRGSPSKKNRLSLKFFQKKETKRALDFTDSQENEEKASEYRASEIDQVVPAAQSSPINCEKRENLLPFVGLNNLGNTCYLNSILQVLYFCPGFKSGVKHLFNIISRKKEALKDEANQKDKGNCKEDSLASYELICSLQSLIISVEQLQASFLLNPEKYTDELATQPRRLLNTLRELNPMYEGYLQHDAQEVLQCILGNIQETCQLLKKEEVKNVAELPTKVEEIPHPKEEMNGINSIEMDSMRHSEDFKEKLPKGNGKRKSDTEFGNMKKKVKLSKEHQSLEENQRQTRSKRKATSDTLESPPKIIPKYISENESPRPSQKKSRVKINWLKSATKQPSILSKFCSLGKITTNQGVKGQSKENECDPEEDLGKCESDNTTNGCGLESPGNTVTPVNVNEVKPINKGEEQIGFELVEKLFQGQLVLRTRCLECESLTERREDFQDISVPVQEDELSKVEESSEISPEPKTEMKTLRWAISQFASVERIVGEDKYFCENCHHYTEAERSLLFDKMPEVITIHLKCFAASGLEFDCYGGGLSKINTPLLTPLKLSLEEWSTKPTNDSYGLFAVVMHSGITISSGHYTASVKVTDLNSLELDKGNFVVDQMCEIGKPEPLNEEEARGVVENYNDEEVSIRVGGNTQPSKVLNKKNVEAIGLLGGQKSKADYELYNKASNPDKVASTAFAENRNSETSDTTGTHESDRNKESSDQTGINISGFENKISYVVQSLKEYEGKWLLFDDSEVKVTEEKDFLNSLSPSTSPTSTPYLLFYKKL

OC12C3C4CC5C6C4C1C6C(C53)N2CCc1cccc(F)c1 (stereo unspecified)
Potency [1]: inactive

C=C(C)C1CCC(C)=CC1c1c(OC)cc(C)cc1OC (stereo unspecified)
Potency [1]: inactive

O=c1c(O)c(-c2ccc(O)c(O)c2)oc2c(O)c(O)cc(O)c12
Potency [2]: inactive | Potency [3]: inactive | outcome [4]: inactive | activity change, negative = inhibition [5]: 10.8% (inactive) | max response [5, 13]: -1.92% | max response [5, 14]: 12.9% | Potency [6]: inactive | Potency [7]: 22.4 µM (active) | Potency [8]: 11.2 µM (active) | Potency [9]: 158 µM (active) | Potency [10]: 100 µM (active)

COC1C(O)C(C)O[C@@H](OC2CC[C@@]3(C)C4CC[C@]5(C)C(C6=CC(=O)OC6)CC[C@@]5(O)C4CC[C@@H]3C2)C1O (stereo partly specified)
Potency [2]: inactive | Potency [3]: inactive | activity change, negative = inhibition [5]: 8.72% (inactive) | max response [5, 13]: 8.32% | max response [5, 14]: 14.8% | Potency [11]: inactive | Potency [6]: inactive | outcome [12]: inactive
